Assay results: article PMC4336329 (PLoS ONE, 2015)
Out of some 310,000 compounds screened, about 2,200 (0.71%) showed an effect of 50% or more. The effect is printed as a negative number. The full list was thinned out, with strong results kept by preference.

What follows are compounds tested against human ether-à-go-go-related gene (hERG) potassium channel (human, UniProt Q12809) (assay: primary screen, population patch clamp on CHO cells stably expressing hERG; higher = less effect of the substance).
human ether-à-go-go-related gene (hERG) potassium channel, sequence (Q12809 whole entry, looked up): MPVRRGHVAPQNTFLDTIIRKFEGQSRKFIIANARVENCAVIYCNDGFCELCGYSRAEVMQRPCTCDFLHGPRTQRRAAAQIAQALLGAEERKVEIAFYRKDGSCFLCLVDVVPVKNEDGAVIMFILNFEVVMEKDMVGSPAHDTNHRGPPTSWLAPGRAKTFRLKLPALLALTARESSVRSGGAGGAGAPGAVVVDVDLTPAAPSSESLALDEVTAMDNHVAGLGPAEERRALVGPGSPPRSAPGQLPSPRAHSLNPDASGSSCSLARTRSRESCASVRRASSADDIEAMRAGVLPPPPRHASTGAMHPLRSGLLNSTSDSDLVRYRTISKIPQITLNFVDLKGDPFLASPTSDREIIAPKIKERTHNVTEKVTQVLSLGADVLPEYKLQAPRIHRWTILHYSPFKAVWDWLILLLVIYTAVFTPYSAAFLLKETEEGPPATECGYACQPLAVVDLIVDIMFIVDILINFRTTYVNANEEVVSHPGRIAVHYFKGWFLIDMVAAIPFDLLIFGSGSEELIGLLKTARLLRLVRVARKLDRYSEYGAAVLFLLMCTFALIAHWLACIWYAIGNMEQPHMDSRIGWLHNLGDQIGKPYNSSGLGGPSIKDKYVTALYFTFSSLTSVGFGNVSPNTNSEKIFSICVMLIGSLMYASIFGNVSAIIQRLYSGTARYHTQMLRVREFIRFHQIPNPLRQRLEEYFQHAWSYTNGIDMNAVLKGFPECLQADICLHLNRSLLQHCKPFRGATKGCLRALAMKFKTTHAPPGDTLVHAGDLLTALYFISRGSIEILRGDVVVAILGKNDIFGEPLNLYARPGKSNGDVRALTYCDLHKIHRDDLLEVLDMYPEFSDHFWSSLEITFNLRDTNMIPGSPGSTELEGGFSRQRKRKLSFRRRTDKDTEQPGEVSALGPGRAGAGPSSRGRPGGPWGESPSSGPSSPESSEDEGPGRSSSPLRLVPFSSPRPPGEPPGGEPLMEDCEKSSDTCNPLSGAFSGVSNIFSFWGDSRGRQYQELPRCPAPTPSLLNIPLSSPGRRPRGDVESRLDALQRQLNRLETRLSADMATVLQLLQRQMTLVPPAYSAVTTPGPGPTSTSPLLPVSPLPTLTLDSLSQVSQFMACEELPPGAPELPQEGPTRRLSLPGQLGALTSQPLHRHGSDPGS

First: O=C(NNC(=O)c1sc2cccc(Cl)c2c1Cl)Nc1ccccc1
Second: CC(=O)Nc1ccc(C(=O)Nc2nc(-c3cc(C)n(Cc4ccccc4)c3C)cs2)cc1
The “hERG current change (%, negative = inhibition) at 1uM” value of the first is higher: 13.9% for the first, 11.3% for the second.

First: COc1ccc(-c2coc3c(C)c4oc(=O)c(CCC(=O)O)c(C)c4cc23)cc1
Second: COc1ccc(-c2cc(=[NH+]c3cccc(C(=O)O)c3)c3cc(C)ccc3o2)cc1.[O-][Cl+3]([O-])([O-])[O-]
The “hERG current change (%, negative = inhibition) at 1uM” value of the first is lower: 6.19% for the first, 6.72% for the second.

First: CCCCCCNC(=O)CC(NS(=O)(=O)c1ccc(NC(C)=O)cc1)C(C)C (centres unmarked)
Second: COc1cc(NS(=O)(=O)c2ccc(NC(=O)COc3ccccc3Cl)cc2)nc(OC)n1
The “hERG current change (%, negative = inhibition) at 1uM” value of the first is lower: -0.978% for the first, 4.62% for the second.

First: COc1ccc(OC)c(NC(=O)c2cccc(N3C(=O)C4C5CCC(C5)C4C3=O)c2)c1 (centres unmarked)
Second: COc1ccc(OC)c(N2C(=O)CC(Cc3cc(C)cc(C)c3)C2=O)c1 (centres unmarked)
The “hERG current change (%, negative = inhibition) at 1uM” value of the first is lower: 2.22% for the first, 5.71% for the second.

Compared with `O=c1oc2ccc(Cl)cc2cc1-c1ccccc1`, `O=c1cc(-c2ccccc2)oc2ccc(O)cc12` is lower in “hERG current change (%, negative = inhibition) at 1uM” value: 16.1% for the first, 4.17% for the second.

Going from `F[B-](F)(F)F.OCC[NH+]=c1cc(-c2ccccc2)oc2ccc(Cl)cc12` to `F[B-](F)(F)F.OCCC[NH+]=c1cc(-c2ccccc2)oc2ccc(Cl)cc12`, the “hERG current change (%, negative = inhibition) at 1uM” value falls from -71.1% to -78%.

First: Clc1ccc(Oc2ncnc3oc(-c4ccccc4)cc23)cc1
Second: COc1ccc(-c2cc(=[NH+]c3ccccc3)c3cc(C)ccc3o2)cc1.[O-][Cl+3]([O-])([O-])[O-]
The “hERG current change (%, negative = inhibition) at 1uM” value of the first is lower: 6.4% for the first, 14% for the second.

First: OCCCNc1nc(-c2ccccc2)c2cc(Cl)ccc2n1
Second: F[B-](F)(F)F.OCCCCC[NH+]=c1cc(-c2ccccc2)oc2ccc(Cl)cc12
The “hERG current change (%, negative = inhibition) at 1uM” value of the first is higher: 5.65% for the first, -86.1% for the second.

Going from `Cc1cc(C(=O)OCC(=O)N2C(C)CCCC2C)c(C)o1` (centres unmarked) to `CCOC(=O)C1CCN(C(=O)CCS(=O)(=O)c2ccc3c(c2)n(C)c(=O)c(=O)n3C)CC1`, the “hERG current change (%, negative = inhibition) at 1uM” value rises from 9.75% to 10.2%.

Going from `COc1ccc(-n2c(Cc3cccn3C)nnc2SCC(=O)Nc2cccc(NC(C)=O)c2)cc1` to `COc1ccc(C2CC(c3ccccc3)=NN2c2ccc(S(N)(=O)=O)cc2)cc1OC` (centres unmarked), the “hERG current change (%, negative = inhibition) at 1uM” value rises from 3.64% to 7.52%.

Going from `Cc1ccc(OCCOCCn2cnc3ccccc3c2=O)c([N+](=O)[O-])c1.O=C(O)C(=O)O` to `CCCCOc1ccc(CSc2nnc(C)n2N)cc1[N+](=O)[O-]`, the “hERG current change (%, negative = inhibition) at 1uM” value rises from -6.31% to -2.42%.

Going from `CCCOc1ccc(CSC2=NCCN2)cc1[N+](=O)[O-]` to `CCCCOc1ccc(CSC2=NCCN2)cc1[N+](=O)[O-].Cl`, the “hERG current change (%, negative = inhibition) at 1uM” value rises from -53.5% to -22.3%.

Compared with `CCCCCOc1ccc(CSC(=N)N)cc1[N+](=O)[O-].Cl`, `CCCCOc1ccc(CSC(=N)N)cc1[N+](=O)[O-].Cl` is lower in “hERG current change (%, negative = inhibition) at 1uM” value: -3.45% for the first, -26.4% for the second.

Going from `COc1ccc(CSC2=NCCN2)cc1Br` to `COc1ccc(CSC2=NCCN2)cc1Cl.Cl`, the “hERG current change (%, negative = inhibition) at 1uM” value falls from 10.8% to -7.52%.

First: CCOc1ccc(CSC2=NCCN2)cc1[N+](=O)[O-].Cl
Second: CCCCCOc1ccc(CSC2=NCCN2)cc1[N+](=O)[O-]
The “hERG current change (%, negative = inhibition) at 1uM” value of the first is lower: -71% for the first, -60% for the second.

Going from `Br.O=[N+]([O-])c1ccc(CSC2=NCCN2)cc1` to `CCOc1ccc(CSC2=NCCN2)cc1Cl.Cl`, the “hERG current change (%, negative = inhibition) at 1uM” value falls from 8.87% to -4.54%.

First: CCOc1ccc(CSC(=N)N)cc1[N+](=O)[O-].Cl
Second: NC(=O)CSc1nnc(-c2ccccn2)n1N
The “hERG current change (%, negative = inhibition) at 1uM” value of the first is lower: -50.3% for the first, 12.4% for the second.

Going from `COc1cc(OC)cc(C(=O)Nc2ccc3c(c2)OCCO3)c1` to `COc1cccc(CC2(CO)CCCN(C/C=C/c3ccccc3OC)C2)c1` (centres unmarked), the “hERG current change (%, negative = inhibition) at 1uM” value falls from 7.93% to -32.8%.

Going from `O=C(Cn1cc(/C=C\[N+](=O)[O-])c2ccccc21)Nc1ccccc1` to `COc1ccccc1/C=C/CN1CCC(CO)(Cc2ccccc2)CC1`, the “hERG current change (%, negative = inhibition) at 1uM” value falls from 8.45% to 0.366%.

Going from `CSc1ccccc1C(=O)N1CCN(S(=O)(=O)c2sc(C(=O)O)c(C)c2C(=O)O)CC1` to `COc1ccc(/C=C/CN2CCC(CO)(Cc3ccccc3Cl)CC2)cc1`, the “hERG current change (%, negative = inhibition) at 1uM” value falls from 0.019% to -61.9%.

Compared with `CC(C)CCNC(=O)C1c2ccccc2Oc2ccccc21`, `OCC1(Cc2ccccc2Cl)CCN(C/C=C/c2ccccc2)CC1` is lower in “hERG current change (%, negative = inhibition) at 1uM” value: -12.1% for the first, -27.8% for the second.

First: COc1ccc(CC2(CO)CCN(C/C=C/c3ccccc3OC)CC2)cc1
Second: COc1ccc(/C=C/CN2CCCC(CO)(Cc3cccc(Cl)c3)C2)cc1 (centres unmarked)
The “hERG current change (%, negative = inhibition) at 1uM” value of the first is lower: -71.4% for the first, 3.25% for the second.
